Source: PubChem BioAssay (NCI)
Compounds without any hit were thinned out: in the full panel of roughly 83,000, 20% have a hit.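 Values shown are percent growth following 48 h exposure of cells in 96-well plates to a single concentration of compound; below 10 was considered active.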 Active and inactive are the calls of the source.

Legend:
Assay in all cases: NCI-60 one-dose screen, 48 h (100 = growth as untreated, 0 = no growth, -100 = all killed)
Details in all cases: 10 µM unless noted
[1] = tested on: HCT-15 colon
[2] = tested on: HT29 colon
[3] = tested on: SNB-75 CNS
[4] = tested on: SNB-19 CNS
[5] = tested on: U251 CNS
[6] = tested on: PC-3 prostate
[7] = tested on: SK-MEL-5 melanoma
[8] = tested on: UACC-62 melanoma
[9] = tested on: LOX IMVI melanoma
[10] = tested on: SK-MEL-28 melanoma
[11] = tested on: SK-MEL-2 melanoma
[12] = tested on: EKVX NSCLC
[13] = tested on: SN12C renal
[14] = tested on: UO-31 renal
[15] = tested on: TK-10 renal
[16] = tested on: ACHN renal
[17] = tested on: CAKI-1 renal
[18] = tested on: A498 renal
[19] = tested on: CCRF-CEM leukemia
[20] = tested on: MOLT-4 leukemia

Measured: growth

Cc1ccc(-c2cc(C(=O)N3N=C(c4ccc(N)cc4)CC3c3ccc(Cl)cc3)c3ccccc3n2)cc1 (stereo not given)
active: [2] -1.84% | [3] -4.36% | [11] 2.76% | [18] 0.316%
inactive: [1] 30.2% | [4] 42.1% | [5] 22.5% | [6] 15.4% | [7] 12.4% | [8] 39.2% | [9] 37.2% | [10] 72.6% | [12] 44.5% | [13] 48.8% | [14] 42.9% | [15] 24.5% | [16] 51.7% | [17] 24% | [19] 12.8% | [20] 25.2%

CN(C)c1ccc(C(=NO)c2ccc(N(C)C)cc2)cc1
active: [2] 5.39% | [11] -23%
inactive: [1] 24.4% | [3] 53.6% | [4] 46.3% | [5] 28.1% | [6] 58% | [7] 14.5% | [8] 28.1% | [9] 43.1% | [10] 56.3% | [12] 50.8% | [13] 45.5% | [14] 67.1% | [15] 56.6% | [16] 50.9% | [17] 24.1% | [18] 31.3% | [19] 38.3% | [20] 31.7%

CCn1cc(C(=O)N/N=C/c2ccc(Br)cc2)c(=O)c2cc(F)c(N3CCNC(C)C3)c(F)c21 (stereo not given)
inactive: [3] 85.6% | [4] 54.5% | [6] 68.3% | [7] 82.4% | [8] 101% | [10] 91.2% | [11] 97.7% | [12] 86.9% | [13] 52.2% | [14] 68.4% | [15] 99.6% | [16] 88.8% | [17] 68.5% | [18] 98% | [19] 29.7% | [20] 22%
active: [1] -18.9% | [2] -31.7% | [5] 1.38% | [9] -78.2%

O=C(CCCCCCN1CC(=O)N2[C@@H](c3ccc(Cl)cc3)c3[nH]c4ccccc4c3C[C@H]2C1=O)NO
inactive: [1] 101% | [2] 76.6% | [3] 27.1% | [4] 67.1% | [5] 71.1% | [6] 43.5% | [7] 61.8% | [8] 34.5% | [10] 46.3% | [11] 80.7% | [12] 85.6% | [13] 65.7% | [14] 59.7% | [15] 110% | [16] 78.8% | [17] 60.9% | [18] 67.2% | [19] 18.7% | [20] 32.3%
active: [9] -63.6%

O=C1Nc2ccc(F)cc2/C1=C\c1nc(-c2ccccc2F)n2ccccc12
inactive: [1] 26.3% | [2] 13.8% | [3] 95.8% | [4] 94.3% | [5] 73.5% | [6] 76.3% | [7] 89.7% | [8] 94.6% | [9] 61% | [10] 130% | [11] 38.3% | [12] 102% | [13] 87.1% | [14] 77.6% | [15] 97.5% | [17] 68.4% | [18] 111% | [19] 70.8% | [20] 81.2%
active: [16] 8.93%

O=C1NC(=O)c2c1c1c3ccccc3[nH]c1c1oc3cc(Br)ccc3c21
inactive: [1] 70.4% | [2] 76.9% | [3] 31.4% | [4] 72.8% | [5] 65.5% | [6] 42.3% | [7] 55.9% | [8] 48.5% | [9] 59.9% | [10] 92.6% | [11] 96.9% | [12] 69.9% | [13] 78.7% | [14] 36.9% | [15] 126% | [16] 55.2% | [17] 38.7% | [18] 26.5% | [19] 50.9% | [20] 40.4%

CCOC(=O)C(=Cc1cccc(C#N)c1)C(=O)OCC
active: [9] -44.1%
inactive: [1] 39% | [2] 20% | [3] 60.2% | [4] 85.1% | [5] 76.1% | [6] 62.8% | [7] 85.8% | [8] 53.4% | [10] 50.3% | [11] 59.9% | [12] 82.3% | [13] 79.8% | [14] 54.3% | [15] 35.9% | [16] 23.7% | [17] 79.9% | [18] 122% | [19] 28.5% | [20] 50%

COc1ccc2nc3ccccc3c(NCc3ccc(F)cc3)c2c1
inactive: [3] 23.8% | [4] 17.7% | [5] 22.1% | [6] 17.1% | [8] 39.1% | [10] 35.3% | [11] 35% | [12] 22.4% | [13] 17% | [15] 37.8% | [19] 18.4%
active: [1] 4.11% | [2] 0.209% | [7] -6.56% | [9] -66.7% | [14] -8.18% | [16] 5.65% | [17] 7.16% | [18] -8.16% | [20] 0.544%
